According to PubChem BioAssay (EPA / NIEHS):
Where “and” joins values, the source holds several entries; their conditions need not be identical. Equal values may be shown once. Results filed as inconclusive are left out. Some structures have more than one record in an assay (separate samples or runs), and their calls can disagree. Calls of active or inactive are those of the source. Rule for the calls: active = hit-call score of the fitted dose curve at least 0.9, where 1 is the maximum; inconclusive = response in the unintended direction; inactive = score below 0.9.

How the values were obtained:
[1] = target: Cellular tumor antigen p53 (Homo sapiens) (UniProt P04637); assay: TOX21_p53_BLA_p2_ratio: Tox21 HCT-116 p53 Agonism Beta-lactamase Assay, Ratio, Phase 2 (AID 2283592)
In short: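 Read-out is the blue/green (460/530 nm, 405 nm excitation) ratio after 2 h CCF4-AM loading, fitted as gain versus DMSO. Compounds, pinned at 217-fold dilution from DMSO stocks, stayed 16 h on HCT-116 beta-lactamase reporter cells seeded 5 h earlier.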

[2] = TOX21_p53_BLA_p3_viability: Viability Assessment in the Tox21 HCT-116 p53 Agonism Beta-lactamase Assay, Phase 3 (AID 2283593);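 note: cells exposed to compound for 16 h before reading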
In short: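 HCT-116 cells (4000/well) rested 5 h at 37C, then got DMSO compounds by pin tool (217-fold dilution) for 16 h at 37C, 5% CO2. After the bla read, CellTiter-Glo was added and luminescence read at 30 min, room temperature.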

[3] = target: Cellular tumor antigen p53 (Homo sapiens) (UniProt P04637); assay: TOX21_p53_BLA_p3_ratio: Tox21 HCT-116 p53 Agonism Beta-lactamase Assay, Ratio, Phase 3 (AID 2283596)
In short: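 Cells were seeded at 4000/well, rested 5 h at 37C, then dosed with DMSO compound solutions (217-fold dilution) for 16 h. CCF4-AM substrate was loaded for 2 h at room temperature, and the 460/530 nm emission ratio was fitted for gain of signal versus DMSO.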

[4] = target: Cellular tumor antigen p53 (Homo sapiens) (UniProt P04637); assay: TOX21_p53_BLA_p5_ratio: Tox21 HCT-116 p53 Agonism Beta-lactamase Assay, Ratio, Phase 5 (AID 2283599)
In short: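 HCT-116 cells carrying a p53-inducible beta-lactamase reporter were seeded at 4000 cells/well and dosed after 5 h with compound in DMSO (217-fold dilution). After 16 h at 37C, CCF4-AM substrate was added for 2 h, and the 460/530 nm emission ratio was scored as gain-of-signal versus DMSO.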

[5] = TOX21_p53_BLA_p5_viability: Viability Assessment in the Tox21 HCT-116 p53 Agonism Beta-lactamase Assay, Phase 5 (AID 2283600)
In short: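 Viability came from CellTiter-Glo ATP luminescence, read after 30 min at room temperature. Before this, HCT-116 p53-bla cells (4000/well) had 16 hours of compound exposure at 37C, with DMSO stocks diluted 217-fold on transfer.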

[6] = target: Cellular tumor antigen p53 (Homo sapiens) (UniProt P04637); assay: TOX21_p53_BLA_p4_ratio: Tox21 HCT-116 p53 Agonism Beta-lactamase Assay, Ratio, Phase 4 (AID 2283601)
In short: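 HCT116 cells carrying an inducible beta-lactamase reporter were plated at 4000 cells/well, rested 5 h, then exposed to compounds in DMSO (217-fold dilution) for 16 h at 37C. CCF4-AM substrate was loaded 2 h at room temperature; 460/530 nm emission ratio scored gain-of-signal versus DMSO.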

[7] = TOX21_p53_BLA_p4_viability: Viability Assessment in the Tox21 HCT-116 p53 Agonism Beta-lactamase Assay, Phase 4 (AID 2283597);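 note: hits lower the luminescence signal meaning cytotoxicity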
In short: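 Cytotoxicity as reduced cellular ATP (CellTiter-Glo luminescence, 30 min room temperature), measured in the same wells following the CCF4 FRET p53 reading. Human HCT-116 cells received compounds in DMSO (217-fold dilution) for 16 h.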

[8] = Tanguay_ZF_120hpf_MORT_legacy: (Legacy) Oregon State University Tanguay Lab 120 Hour Post-fertilization zebrafish Assay for Mortality (AID 2283633)
In short: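 Static waterborne exposure from 6 to 120 hpf at 28C of single dechorionated wild-type (5D) embryos per well, 0.64% DMSO final. Death recorded present/absent by brightfield at 24 and 120 hpf.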

[9] = Tanguay_ZF_120hpf_YSE_legacy: (Legacy) Oregon State University Tanguay Lab 120 Hour Post-fertilization zebrafish Assay for Yolk Sac Edema (AID 2283634)
In short: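 Presence or absence of yolk sac edema was recorded at 120 hpf in surviving larvae. These were wild-type Tropical 5D embryos, chorion removed at 4 hpf, held in static exposure at 28C from 6 hpf with 0.64% DMSO vehicle.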

[10] = Tanguay_ZF_120hpf_AXIS_legacy: (Legacy) Oregon State University Tanguay Lab 120 Hour Post-fertilization zebrafish Assay for Body Axis Malformation (AID 2283635)
In short: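 Binary scoring of axis defects at 120 hpf under brightfield, fitted positive versus DMSO. Tropical 5D embryos, chorion removed by pronase at 4 hpf, were singly exposed in sealed, dark plates at 28C from 6 hpf; DMSO 0.64% final.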

[11] = Tanguay_ZF_120hpf_EYE_legacy: (Legacy) Oregon State University Tanguay Lab 120 Hour Post-fertilization zebrafish Assay for Eye Malformation (AID 2283636);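 note: binary presence or absence of eye malformation scored by brightfield in 120 hpf larvae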
In short: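 Static waterborne exposure of dechorionated zebrafish embryos (strain Tropical 5D), 6 to 120 hpf, sealed plates at 28C, 0.64% DMSO vehicle. Eye malformation is scored as a binary endpoint, with gain of signal analysed relative to DMSO.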

[12] = Tanguay_ZF_120hpf_SNOU_legacy: (Legacy) Oregon State University Tanguay Lab 120 Hour Post-fertilization zebrafish Assay for Snout Malformation (AID 2283637)
In short: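 Dechorionated zebrafish, individually housed from 6 hpf in covered, sealed wells at 28C with 0.64% DMSO vehicle, were examined at 120 hpf for snout malformation. Responses were binary and analysed positive-direction relative to DMSO.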

[13] = Tanguay_ZF_120hpf_JAW_legacy: (Legacy) Oregon State University Tanguay Lab 120 Hour Post-fertilization zebrafish Assay for Jaw Malformation (AID 2283638)
In short: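 Binary jaw-malformation call at 120 hpf by brightfield microscopy. Embryos (Tropical 5D strain, chorion removed at 4 hpf) were dosed statically at 6 hpf, one per well, at 28C with 0.64% DMSO. Embryos that died were not scored.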

[14] = Tanguay_ZF_120hpf_PE_legacy: (Legacy) Oregon State University Tanguay Lab 120 Hour Post-fertilization zebrafish Assay for Pericardial Edema (AID 2283640)
In short: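 Scoring was binary, by brightfield microscopy at 120 hpf, and skipped where mortality occurred. Wild-type embryos were kept under sealed, foil-covered static exposure at 28C in 0.64% (vol/vol) DMSO.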

[15] = Tanguay_ZF_120hpf_SOMI_legacy: (Legacy) Oregon State University Tanguay Lab 120 Hour Post-fertilization zebrafish Assay for Somite Malformation (AID 2283647)
In short: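 Binary somite-defect scoring at 120 hpf, omitted for embryos that died, in wild-type (Tropical 5D) zebrafish with chorion removed by pronase at 4 hpf; static exposure began 6 hpf, single embryos per well, 28C, 0.64% DMSO; fitted positive versus DMSO.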

[16] = Tanguay_ZF_120hpf_PFIN_legacy: (Legacy) Oregon State University Tanguay Lab 120 Hour Post-fertilization zebrafish Assay for Pectoral Fin Malformation (AID 2283648);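 note: each larva judged yes or no for fin defect by brightfield with dead larvae skipped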
In short: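 Scoring of pectoral fin malformation was binary, made at 120 hpf on larvae exposed statically from 6 hpf after enzymatic chorion removal. Activity was fitted upward relative to DMSO controls at 0.64% (vol/vol).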

[17] = Tanguay_ZF_120hpf_CFIN_legacy: (Legacy) Oregon State University Tanguay Lab 120 Hour Post-fertilization zebrafish Assay for Caudal Fin Malformation (AID 2283649)
In short: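 Binary brightfield scoring of caudal fin defects at 120 hpf after static, light-shielded exposure at 28C from 6 hpf. Tropical 5D embryos, chorion removed with pronase at 4 hpf, final DMSO 0.64%.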

[18] = Tanguay_ZF_120hpf_PIG_legacy: (Legacy) Oregon State University Tanguay Lab 120 Hour Post-fertilization zebrafish Assay for Pigmentation Malformation (AID 2283650)
In short: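 Endpoint is incidence of abnormal pigmentation at 120 hpf in dechorionated 5D zebrafish exposed singly from 6 hpf at 28C, DMSO vehicle at 0.64%. Embryos dying by 24 or 120 hpf are excluded from scoring.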

Measured: AC50

Chain of Cellular tumor antigen p53 (Homo sapiens) (P04637 whole entry, looked up): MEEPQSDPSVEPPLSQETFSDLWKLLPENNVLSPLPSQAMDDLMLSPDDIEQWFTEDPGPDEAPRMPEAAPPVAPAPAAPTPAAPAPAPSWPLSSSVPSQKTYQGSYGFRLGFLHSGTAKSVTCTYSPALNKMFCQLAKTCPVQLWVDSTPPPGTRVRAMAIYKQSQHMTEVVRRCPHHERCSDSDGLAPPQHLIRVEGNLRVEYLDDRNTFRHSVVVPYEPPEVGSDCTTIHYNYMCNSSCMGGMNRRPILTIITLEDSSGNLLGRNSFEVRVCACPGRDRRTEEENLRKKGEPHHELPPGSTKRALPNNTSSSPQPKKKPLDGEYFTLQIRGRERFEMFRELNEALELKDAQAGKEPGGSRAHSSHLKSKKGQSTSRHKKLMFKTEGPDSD

CCCCCCCCCCCC(=O)NCCCN(C)C
active: [1] 87.1 µM | [2] 47.3 µM | [3] 87.2 µM | [4] 86 µM | [5] 65.7 µM | [6] 59.8 µM

Cc1ccccc1C(OCCN(C)C)c1ccccc1 (stereo not given)
inactive: [1] | [2] | [3]

CC(C)(O)C(=O)c1ccccc1
inactive: [1] | [2]

COc1cc([N+](=O)[O-])ccc1N
inactive: [1] | [2]

C[C@]12CC[C@@H]3c4ccc(O)cc4CC[C@H]3[C@@H]1CC[C@@H]2OC(=O)CCC1CCCC1
inactive: [1] | [2] | [3] | [7] | [4] | [5] | [6]

Oc1c(Cl)ccc(Cl)c1Cl
inactive: [1] | [2] | [3] | [7] | [4] | [6]

CC1=CC(=O)c2ccccc2C1=O
inactive: [1] | [4] | [6]
active: [2] 35.7 µM and 36.7 µM | [3] 29.7 µM and 41.4 µM | [4] 40.7 µM

CCOC(C)=O
inactive: [1] | [2] | [3] | [7] | [4] | [6]

CCCCCC(C)OC(=O)COc1ccc(Cl)c2cccnc12 (stereo not given)
inactive: [1] | [2] | [3] | [7] | [4]

CCCCCCCCCCCCOC(=O)c1cc(O)c(O)c(O)c1
active: [1] 24.7 µM and 32.4 µM | [2] 49.2 µM and 77.1 µM | [3] 57.6 µM and 81.5 µM | [7] 46.1 µM and 30.9 µM | [4] 48.3 µM and 77 µM | [5] 41.2 µM and 78.9 µM | [6] 53 µM and 36.9 µM

O=C(Nc1ccc(Cl)c(Cl)c1)c1cc(Cl)cc(Cl)c1O
active: [1] 0.354 µM | [2] 0.989 µM | [3] 0.434 µM | [7] 0.671 µM | [4] 1.45 µM | [6] 2.77 µM

CC(C)(C)c1ccc(O)c(O)c1
inactive: [1] | [2] | [3] | [7] | [4] | [6]

CCCCCCCCCCCCCC[n+]1ccccc1
active: [1] 4.85 µM | [3] 14.1 µM | [7] 13.3 µM | [6] 21.6 µM
inactive: [2] | [4] | [5]

Nc1ccc(O)c(C(=O)O)c1
inactive: [1] | [2] | [3] | [7] | [4] | [5]
active: [4] 71.9 µM

CC=O
active: [1] 3.17 µM | [2] 86.1 µM | [3] 2.37 µM | [7] 47.9 µM | [4] 30.3 µM | [5] 74.4 µM | [6] 62.6 µM

Nc1cc(Cl)c(-c2cc(Cl)c(N)cc2Cl)cc1Cl
active: [1] 69 µM and 81.7 µM | [2] 70.8 µM and 63.8 µM | [3] 86.4 µM and 84.5 µM | [7] 40.7 µM and 29.6 µM | [4] 85.2 µM and 85.6 µM | [6] 81.8 µM and 57.1 µM

O=c1cc(-c2ccccc2)oc2ccc3ccccc3c12
inactive: [1] | [2] | [3] | [7] | [4] | [6]

c1cnc2c(c1)ccc1cccnc12
active: [1] 38.3 µM
inactive: [1] | [2] | [3] | [4] | [6]

O=C1OC(=O)c2cc(-c3ccc4c(c3)C(=O)OC4=O)ccc21
inactive: [1] | [2] | [3] | [7] | [4] | [6]

NC(=NCCCCCCN=C(N)/N=C(\N)Nc1ccc(Cl)cc1)/N=C(\N)Nc1ccc(Cl)cc1
inactive: [1] | [3] | [4]
active: [1] 59.8 µM [middle of 4 runs] | [3] 72.6 µM [middle of 4 runs] | [4] 79.6 µM [middle of 4 runs] | [6] 71.4 µM [middle of 5 runs]

O=C1OC2(c3ccccc31)c1cc(I)c(O)c(I)c1Oc1c2cc(I)c(O)c1I
inactive: [1] | [2] | [3] | [4] | [6]
active: [1] 78.6 µM | [3] 87.3 µM | [4] 83 µM | [6] 73.9 µM

CN(C)c1ccc(C(=C2C=CC(=[N+](C)C)C=C2)c2ccccc2)cc1
active: [1] 9.06 µM and 39.7 µM | [2] 1.15 µM | [3] 15.1 µM | [4] 19.2 µM | [6] 15.8 µM
inactive: [2] | [3] | [4] | [5] | [6]

CC1=NN(c2ccccc2)C(=O)C1
inactive: [1] | [2] | [3] | [7] | [4] | [6]

O=S(=O)(O)c1ccc2cc(O)ccc2c1
inactive: [1] | [2] | [3] | [7] | [4] | [6]

CCCCc1oc2ccccc2c1C(=O)c1cc(I)c(OCCN(CC)CC)c(I)c1
active: [2] 32.3 µM and 51.8 µM | [6] 64.9 µM
inactive: [1] | [2] | [3] | [4] | [6] | [8] | [9] | [10] | [11] | [12] | [13] | [14] | [15] | [16] | [17] | [18]

Cc1cc(=O)oc2cc(O)ccc12
active: [4] 65 µM and 38.4 µM | [6] 53.2 µM and 54.1 µM
inactive: [1] | [2] | [3] | [4] | [6]

O=C(c1cc(O)c(O)c(O)c1)c1ccc(O)c(O)c1O
active: [1] 59.5 µM and 61.8 µM | [3] 60.9 µM and 84.5 µM | [4] 86.8 µM and 74.6 µM | [6] 79.2 µM and 49.9 µM
inactive: [2] | [7] | [5]

CCCCCCOC(=O)c1ccc(O)cc1
inactive: [1] | [2] | [3] | [5]
active: [1] 67.3 µM | [3] 86 µM | [4] 70.6 µM and 76.8 µM | [6] 67.3 µM and 80 µM
